“And” between values parts separate entries of the source, which are not always exact repeats. Equal values may be shown once. This is part of a sample that, as a whole, favours compounds with a hit. Of some 83,000 tested, about 20% had one in any assay.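 Note: values are percent growth. 100 is the growth of untreated cells, values between 100 and 0 indicate rising inhibition; between -100 and 0 indicates cell death.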 A number with no mark means an inactive call. The source made the active and inactive calls. How the source made its calls: active means growth percent below 10; inactive means the rest.
The compounds below were run on MDA-MB-468 breast (assay: NCI-60 one-dose screen, 48 h (100 = growth as untreated, 0 = no growth, -100 = all killed)). Conditions: 10 µM unless noted.
Work on Nc1nc(-c2cccc([N+](=O)[O-])c2)c(N=Nc2cccc([N+](=O)[O-])c2)s1 yielded a growth of 62%. Cc1ncc(-c2ccoc2)c(NC2CCCCCC2)n1 showed a growth of 105%. With O=C(Nc1ccc(-n2cc(-c3ccncc3)c(-c3ccc(O)c(Cl)c3)n2)cc1)c1cc(Cl)cc(Cl)c1 the growth was 50.6%. C#CCOc1ccc(/C=N/Nc2nc(-c3ccc(OC)cc3)cs2)cc1 was tested, and the growth was 45.3%. For CCN(CC)CCOc1ccc(/C(=C(\Cl)c2ccccc2)c2ccccc2)cc1, the growth was -60% (active) and -6.23% (active). COc1cc(C(=O)/C=C/c2cccnc2Nc2ccc(Cl)cc2)cc(OC)c1OC was tested, and the growth was -80.1% (active). With CC(=O)Oc1c(C)c(C)c2c(c1C)CCC(C)(CC(=O)OCCCCCCCCCCC[P+](c1ccccc1)(c1ccccc1)c1ccccc1)O2 (configuration not stated) the growth was -55.7% (active). Compound CCCCNCCCCCNc1cc(OC)cc2cccnc12 has a growth of 68.8%. Work on COc1ccc(/C(=N\O)c2cc(OC)c(OC)c(OC)c2)c(OC)c1N yielded a growth of 29.2%. O=[N+]([O-])c1ccccc1NCSc1ccc(Cl)cc1 showed a growth of 92.1%. O=C(O)c1cc(N=Nc2ccc(-c3ccc(N=Nc4c(S(=O)(=O)O)cc5ccc(Nc6ccccc6)cc5c4O)cc3)cc2)ccc1O showed a growth of 124%. In the case of Nc1ccc2c(c1)Cc1cc(NC(=O)C(F)(F)F)ccc1-2, the growth was 75.7%. For COc1cc(C(=O)NN=C2c3ccccc3-c3ccccc32)cc(OC)c1OC, the growth was -3.4% (active). With Clc1ccc(Cc2nnc3sc(-c4cccnc4)nn23)cc1 the growth was 94.2%. Work on N#CC1(O)CCCCC1 yielded a growth of 108%. C/C(=N/Nc1nc(N/N=C(/C)c2ccc([N+](=O)[O-])cc2)nc(N2CCOCC2)n1)c1ccc([N+](=O)[O-])cc1 was tested, and the growth was 79.7%. With Cc1cc(=O)oc2cc(Oc3nc(-c4ccc(Cl)cc4)cn4c(-c5ccc(Cl)cc5)cnc34)ccc12 the growth was 84.8%. In the case of CN(C)CCCNc1nc2ccccc2c2c(=O)c3cc(F)ccc3sc12, the growth was -6.97% (active). CCS(=O)(=O)N[C@@H]1O[C@H](COC(C)=O)C(OC(C)=O)[C@H](OC(C)=O)C1OC(C)=O (some centres not stated) gave a growth of 100%. In the case of C=C1CC[C@@H]2[C@](C)(COC(C)=O)[C@H](OC(C)=O)CC[C@@]2(C)[C@@H]1CC(Sc1ccccc1)C1=CCOC1=O (some centres not stated), the growth was -61.1% (active). With O=[N+]([O-])c1ccc(-n2[nH]nnc2=S)cc1 the growth was 123%. COc1ccc(C[n+]2c3ccccc3n3c4ccc(N)cc4ccc32)c(OC)c1OC was tested, and the growth was -22.5% (active). For O=C(CN1CCOCC1)NNc1ncnc2ccccc12, the growth was 55.9%. In the case of CN(C)CCC(CCN(C)C)(C(=O)O)c1ccccc1, the growth was 102%. With Cl.Fc1c[c-]c(-c2ccccn2)c(F)c1.[Pt].c1ccc([PH+](CC[PH+](c2ccccc2)c2ccccc2)c2ccccc2)cc1 the growth was -79.2% (active). Work on O=C(COc1ccc(/C=C2\Cc3ccccc3C2=O)cc1)c1ccc(Cl)cc1 yielded a growth of 111%. In the case of COc1ccc(OC)c([C@H]2c3[nH]c4ccccc4c3C[C@H]3C(=O)N(CCCCCCC(=O)NO)CC(=O)N23)c1, the growth was 74.9%. For O=C(COc1ccc(/C=C2\C(=O)Nc3cc(Cl)ccc32)cc1)Nc1ccc(Cl)cc1, the growth was 86.8%. Work on O=CNCCc1ccccc1 yielded a growth of 97.8%. For c1ccc(C(Nc2ccccn2)(c2ccccc2)c2ccccc2)cc1, the growth was 52.7%. In the case of c1ccc(-c2nc(N3CCNCC3)c3nc(-c4ccccc4)oc3n2)cc1, the growth was -37.2% (active). In the case of COc1ccc(-c2cc(-c3ccc(OC)c(OC)c3)nc(SCCCC(=O)NO)n2)cc1, the growth was -30.7% (active). CC1=C2C(=C[C@@](C)(CO)[C@@H]2OC(=O)N(C)CCN(C)C(=O)OC(C)(C)C)C(=O)[C@](C)(O)C12CC2 was tested, and the growth was -10.1% (active). In the case of COc1cc2c3c(c4c5ccccc5[nH]c4c2c(OC)c1OC)C(=O)N(CCN1CCOCC1)C3=O, the growth was 65.7%. CS(=O)(=O)Nc1cc(-c2ccc3ncnc(Nc4c(Cl)ccc5c4OCO5)c3c2)cnc1Cl was tested, and the growth was -74.3% (active). Work on Cc1c(C(N)=O)sc2nc(C)n(/N=c3\scc(-c4ccccc4)n3Cc3ccccc3)c(=O)c12 yielded a growth of 79.9%. For C#CCOc1ccc2ncnc(Nc3ccc(NC(=O)C=C)cc3)c2c1, the growth was -22.3% (active).
